Measured values from the supplement of paper PMC11732987, “Enantioselective OTUD7B fragment discovery through chemoproteomics screening and high-throughput optimisation” (Communications Chemistry, 2025).

Experiments:
Assay in all cases: log2 ratio of Biotin-Ahx-Ub-VS probe labelling (fragment/DMSO); higher = less target engagement (more negative = stronger competition), active = hit call of the paper (q ≤ 0.05, log2 ratio ≤ -1)
Details in all cases: compound concentration: 200 uM; treatment time: 3 h
[1] = target: USP34 (UniProt Q70CQ2)
Chain of USP34 (Q70CQ2 whole entry, the tested form may be a part): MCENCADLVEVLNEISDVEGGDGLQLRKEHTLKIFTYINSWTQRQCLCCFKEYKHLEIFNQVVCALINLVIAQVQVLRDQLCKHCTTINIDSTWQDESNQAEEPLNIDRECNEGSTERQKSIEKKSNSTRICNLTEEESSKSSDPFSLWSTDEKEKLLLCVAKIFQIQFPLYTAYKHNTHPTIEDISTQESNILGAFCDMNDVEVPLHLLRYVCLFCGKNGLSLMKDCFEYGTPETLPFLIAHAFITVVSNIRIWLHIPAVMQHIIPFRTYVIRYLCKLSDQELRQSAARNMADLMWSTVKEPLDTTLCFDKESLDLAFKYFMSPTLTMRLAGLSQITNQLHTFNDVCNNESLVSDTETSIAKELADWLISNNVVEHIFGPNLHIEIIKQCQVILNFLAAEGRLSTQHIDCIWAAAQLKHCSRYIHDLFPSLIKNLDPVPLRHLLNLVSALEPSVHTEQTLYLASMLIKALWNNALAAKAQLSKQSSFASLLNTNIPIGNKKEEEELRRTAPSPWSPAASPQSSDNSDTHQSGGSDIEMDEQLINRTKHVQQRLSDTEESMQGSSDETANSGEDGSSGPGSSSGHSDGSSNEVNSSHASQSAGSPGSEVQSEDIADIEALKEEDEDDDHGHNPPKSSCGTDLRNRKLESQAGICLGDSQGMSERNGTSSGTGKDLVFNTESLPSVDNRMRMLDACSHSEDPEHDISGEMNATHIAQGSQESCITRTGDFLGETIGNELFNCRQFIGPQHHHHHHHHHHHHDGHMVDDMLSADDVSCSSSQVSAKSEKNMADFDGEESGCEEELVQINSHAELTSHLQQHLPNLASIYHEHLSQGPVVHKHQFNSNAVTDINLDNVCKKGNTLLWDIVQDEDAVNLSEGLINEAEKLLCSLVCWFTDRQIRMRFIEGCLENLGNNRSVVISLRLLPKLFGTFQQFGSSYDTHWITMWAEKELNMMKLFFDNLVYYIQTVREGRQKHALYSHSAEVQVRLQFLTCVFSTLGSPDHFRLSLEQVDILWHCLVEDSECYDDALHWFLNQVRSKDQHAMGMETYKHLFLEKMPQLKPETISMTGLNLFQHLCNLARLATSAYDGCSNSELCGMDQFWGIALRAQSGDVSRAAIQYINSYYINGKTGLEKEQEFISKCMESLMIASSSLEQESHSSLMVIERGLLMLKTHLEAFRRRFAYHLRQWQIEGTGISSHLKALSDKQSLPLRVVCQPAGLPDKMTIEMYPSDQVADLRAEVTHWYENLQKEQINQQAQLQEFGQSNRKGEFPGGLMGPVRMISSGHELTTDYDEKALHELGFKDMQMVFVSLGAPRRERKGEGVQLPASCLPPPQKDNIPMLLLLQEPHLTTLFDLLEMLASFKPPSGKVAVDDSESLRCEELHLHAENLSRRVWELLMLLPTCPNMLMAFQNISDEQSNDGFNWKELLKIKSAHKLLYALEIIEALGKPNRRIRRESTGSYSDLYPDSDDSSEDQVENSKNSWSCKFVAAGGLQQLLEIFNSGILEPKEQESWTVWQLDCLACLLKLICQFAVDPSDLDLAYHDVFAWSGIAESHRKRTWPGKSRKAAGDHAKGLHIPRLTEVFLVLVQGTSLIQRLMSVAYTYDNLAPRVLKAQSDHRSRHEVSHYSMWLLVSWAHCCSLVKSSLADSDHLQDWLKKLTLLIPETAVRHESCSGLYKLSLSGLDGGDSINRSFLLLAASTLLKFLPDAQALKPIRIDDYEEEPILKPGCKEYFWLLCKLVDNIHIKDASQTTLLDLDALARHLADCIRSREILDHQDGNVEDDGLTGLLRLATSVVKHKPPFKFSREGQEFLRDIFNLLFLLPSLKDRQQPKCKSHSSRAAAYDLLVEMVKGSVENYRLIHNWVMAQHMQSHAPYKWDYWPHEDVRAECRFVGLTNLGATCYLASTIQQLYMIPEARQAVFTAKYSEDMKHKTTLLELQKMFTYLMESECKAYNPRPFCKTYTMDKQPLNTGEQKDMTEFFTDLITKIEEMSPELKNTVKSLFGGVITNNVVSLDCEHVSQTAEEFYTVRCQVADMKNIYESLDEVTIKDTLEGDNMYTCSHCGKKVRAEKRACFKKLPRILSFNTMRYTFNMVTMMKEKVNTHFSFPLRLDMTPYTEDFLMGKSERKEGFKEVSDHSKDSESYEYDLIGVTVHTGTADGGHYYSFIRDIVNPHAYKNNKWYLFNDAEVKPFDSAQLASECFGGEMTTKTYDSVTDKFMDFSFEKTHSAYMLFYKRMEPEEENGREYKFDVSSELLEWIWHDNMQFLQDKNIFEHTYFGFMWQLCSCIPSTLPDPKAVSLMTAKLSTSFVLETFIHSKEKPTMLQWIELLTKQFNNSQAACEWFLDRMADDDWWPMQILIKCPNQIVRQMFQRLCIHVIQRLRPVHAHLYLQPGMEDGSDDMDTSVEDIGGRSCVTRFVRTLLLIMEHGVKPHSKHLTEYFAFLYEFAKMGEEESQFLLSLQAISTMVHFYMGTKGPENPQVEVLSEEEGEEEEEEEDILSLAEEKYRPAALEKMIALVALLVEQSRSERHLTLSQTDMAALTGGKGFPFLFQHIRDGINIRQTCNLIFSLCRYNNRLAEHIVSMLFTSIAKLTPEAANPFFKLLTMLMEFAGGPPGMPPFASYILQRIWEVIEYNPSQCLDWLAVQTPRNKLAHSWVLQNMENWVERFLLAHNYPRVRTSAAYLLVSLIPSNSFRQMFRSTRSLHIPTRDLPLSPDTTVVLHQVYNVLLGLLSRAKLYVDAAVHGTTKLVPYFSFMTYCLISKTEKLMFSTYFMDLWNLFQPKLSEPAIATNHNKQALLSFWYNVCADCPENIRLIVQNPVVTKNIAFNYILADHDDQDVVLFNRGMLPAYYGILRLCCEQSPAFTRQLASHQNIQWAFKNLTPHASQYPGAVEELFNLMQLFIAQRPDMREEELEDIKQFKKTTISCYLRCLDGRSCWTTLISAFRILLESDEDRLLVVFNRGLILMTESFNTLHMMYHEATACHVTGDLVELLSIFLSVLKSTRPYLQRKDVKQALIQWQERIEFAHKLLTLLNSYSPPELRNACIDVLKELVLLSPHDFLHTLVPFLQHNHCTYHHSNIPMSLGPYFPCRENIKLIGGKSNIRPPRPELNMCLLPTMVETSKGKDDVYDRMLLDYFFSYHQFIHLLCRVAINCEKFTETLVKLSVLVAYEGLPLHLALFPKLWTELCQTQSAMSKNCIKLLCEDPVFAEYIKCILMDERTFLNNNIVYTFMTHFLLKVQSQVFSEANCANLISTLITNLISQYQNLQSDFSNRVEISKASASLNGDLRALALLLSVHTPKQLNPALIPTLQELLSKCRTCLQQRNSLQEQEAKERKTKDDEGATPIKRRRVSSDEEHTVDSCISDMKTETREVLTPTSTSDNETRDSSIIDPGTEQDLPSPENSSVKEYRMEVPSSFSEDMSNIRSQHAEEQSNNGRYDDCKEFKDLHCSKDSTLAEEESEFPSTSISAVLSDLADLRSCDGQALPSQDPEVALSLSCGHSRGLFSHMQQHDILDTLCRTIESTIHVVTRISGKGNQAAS
How it was run: (§1)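 Average log2 ratios of fragment over vehicle were obtained by unpaired t-test from global-median-normalised Spectronaut label-free quantities. Proteins with ≥2 unique peptides were included. HEK293T lysate (495 µg per sample) was treated in triplicate with fragment at 200 µM or vehicle for 3 h, then with Biotin-Ahx-Ub-VS at 0.5 µM final for 1 h, and labelled DUBs were NeutrAvidin-enriched and run by diaPASEF LC-MS/MS.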

[2] = target: T1, USP36 (UniProt Q9P275)
T1 sequence (whole entry): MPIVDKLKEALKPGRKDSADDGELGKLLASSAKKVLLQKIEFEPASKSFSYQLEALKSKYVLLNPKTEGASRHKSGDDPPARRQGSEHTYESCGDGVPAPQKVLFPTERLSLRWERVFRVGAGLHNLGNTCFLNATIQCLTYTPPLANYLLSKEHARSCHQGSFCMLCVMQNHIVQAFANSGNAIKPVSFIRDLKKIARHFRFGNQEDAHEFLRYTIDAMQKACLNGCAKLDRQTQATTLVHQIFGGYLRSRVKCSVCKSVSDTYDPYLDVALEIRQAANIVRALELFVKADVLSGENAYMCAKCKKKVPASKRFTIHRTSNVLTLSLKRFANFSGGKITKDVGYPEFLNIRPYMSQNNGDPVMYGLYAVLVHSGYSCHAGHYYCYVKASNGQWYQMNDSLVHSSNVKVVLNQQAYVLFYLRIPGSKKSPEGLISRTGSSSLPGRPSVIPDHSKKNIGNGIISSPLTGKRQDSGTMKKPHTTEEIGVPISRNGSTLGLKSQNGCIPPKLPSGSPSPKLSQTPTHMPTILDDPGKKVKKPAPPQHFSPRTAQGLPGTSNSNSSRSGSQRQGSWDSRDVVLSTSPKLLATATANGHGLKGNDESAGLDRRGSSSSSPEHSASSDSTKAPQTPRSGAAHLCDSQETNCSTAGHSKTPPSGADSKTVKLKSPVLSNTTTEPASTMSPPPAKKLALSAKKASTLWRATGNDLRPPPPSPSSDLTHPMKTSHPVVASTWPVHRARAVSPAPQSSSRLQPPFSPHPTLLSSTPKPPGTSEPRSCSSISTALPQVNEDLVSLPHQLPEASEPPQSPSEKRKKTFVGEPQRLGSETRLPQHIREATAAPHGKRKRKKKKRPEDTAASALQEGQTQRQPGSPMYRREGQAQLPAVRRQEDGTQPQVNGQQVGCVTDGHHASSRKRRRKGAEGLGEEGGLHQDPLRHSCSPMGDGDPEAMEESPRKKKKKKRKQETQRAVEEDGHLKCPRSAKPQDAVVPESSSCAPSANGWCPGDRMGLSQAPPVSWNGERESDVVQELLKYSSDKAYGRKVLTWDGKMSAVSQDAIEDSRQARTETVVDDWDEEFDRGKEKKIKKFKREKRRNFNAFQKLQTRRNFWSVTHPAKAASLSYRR
How it was run: as §1

[3] = target: T2, USP38 (UniProt Q8NB14)
T2 sequence (whole entry): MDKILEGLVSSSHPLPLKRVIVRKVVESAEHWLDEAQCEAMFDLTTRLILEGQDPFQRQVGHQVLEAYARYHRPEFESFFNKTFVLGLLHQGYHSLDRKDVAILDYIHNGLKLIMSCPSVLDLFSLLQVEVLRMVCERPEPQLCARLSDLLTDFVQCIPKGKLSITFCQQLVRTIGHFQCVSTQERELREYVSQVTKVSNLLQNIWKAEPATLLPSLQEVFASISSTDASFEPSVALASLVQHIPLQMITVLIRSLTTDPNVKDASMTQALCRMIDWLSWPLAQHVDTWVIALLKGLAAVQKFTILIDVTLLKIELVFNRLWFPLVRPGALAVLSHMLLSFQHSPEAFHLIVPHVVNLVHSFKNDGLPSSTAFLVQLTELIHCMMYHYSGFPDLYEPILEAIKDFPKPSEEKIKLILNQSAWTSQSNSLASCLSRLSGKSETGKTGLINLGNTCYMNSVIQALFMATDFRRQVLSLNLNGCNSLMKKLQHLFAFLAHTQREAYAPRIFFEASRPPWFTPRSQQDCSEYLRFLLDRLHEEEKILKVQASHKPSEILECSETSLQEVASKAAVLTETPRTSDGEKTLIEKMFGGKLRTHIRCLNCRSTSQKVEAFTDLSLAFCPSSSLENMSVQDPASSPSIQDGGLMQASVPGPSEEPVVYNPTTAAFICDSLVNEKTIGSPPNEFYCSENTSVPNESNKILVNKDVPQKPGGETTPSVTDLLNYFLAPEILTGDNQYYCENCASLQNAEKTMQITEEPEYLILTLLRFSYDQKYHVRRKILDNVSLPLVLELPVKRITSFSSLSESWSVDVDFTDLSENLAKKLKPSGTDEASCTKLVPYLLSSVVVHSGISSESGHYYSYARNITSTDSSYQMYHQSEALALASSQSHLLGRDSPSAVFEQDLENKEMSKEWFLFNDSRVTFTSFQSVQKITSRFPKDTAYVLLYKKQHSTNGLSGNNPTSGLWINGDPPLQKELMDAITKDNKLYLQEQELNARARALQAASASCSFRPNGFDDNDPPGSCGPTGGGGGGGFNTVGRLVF
How it was run: as §1

[4] = target: T3, USP39 (UniProt Q53GS9)
T3 sequence (whole entry): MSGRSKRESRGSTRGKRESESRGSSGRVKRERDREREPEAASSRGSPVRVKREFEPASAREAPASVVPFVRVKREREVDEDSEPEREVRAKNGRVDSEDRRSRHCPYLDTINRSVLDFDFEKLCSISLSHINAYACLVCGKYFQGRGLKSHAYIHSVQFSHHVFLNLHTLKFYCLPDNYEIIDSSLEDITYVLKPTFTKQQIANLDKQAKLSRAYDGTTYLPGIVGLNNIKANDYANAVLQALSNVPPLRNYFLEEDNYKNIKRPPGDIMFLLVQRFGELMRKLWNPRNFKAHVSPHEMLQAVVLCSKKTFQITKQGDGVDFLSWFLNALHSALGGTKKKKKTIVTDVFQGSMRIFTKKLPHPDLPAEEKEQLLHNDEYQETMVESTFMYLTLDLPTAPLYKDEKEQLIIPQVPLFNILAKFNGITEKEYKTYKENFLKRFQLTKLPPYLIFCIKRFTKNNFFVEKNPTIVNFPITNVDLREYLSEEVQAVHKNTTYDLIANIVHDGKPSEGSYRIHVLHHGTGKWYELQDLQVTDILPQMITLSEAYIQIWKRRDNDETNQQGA
How it was run: as §1

[5] = target: T4, USP4 (UniProt Q13107)
T4 sequence (whole entry): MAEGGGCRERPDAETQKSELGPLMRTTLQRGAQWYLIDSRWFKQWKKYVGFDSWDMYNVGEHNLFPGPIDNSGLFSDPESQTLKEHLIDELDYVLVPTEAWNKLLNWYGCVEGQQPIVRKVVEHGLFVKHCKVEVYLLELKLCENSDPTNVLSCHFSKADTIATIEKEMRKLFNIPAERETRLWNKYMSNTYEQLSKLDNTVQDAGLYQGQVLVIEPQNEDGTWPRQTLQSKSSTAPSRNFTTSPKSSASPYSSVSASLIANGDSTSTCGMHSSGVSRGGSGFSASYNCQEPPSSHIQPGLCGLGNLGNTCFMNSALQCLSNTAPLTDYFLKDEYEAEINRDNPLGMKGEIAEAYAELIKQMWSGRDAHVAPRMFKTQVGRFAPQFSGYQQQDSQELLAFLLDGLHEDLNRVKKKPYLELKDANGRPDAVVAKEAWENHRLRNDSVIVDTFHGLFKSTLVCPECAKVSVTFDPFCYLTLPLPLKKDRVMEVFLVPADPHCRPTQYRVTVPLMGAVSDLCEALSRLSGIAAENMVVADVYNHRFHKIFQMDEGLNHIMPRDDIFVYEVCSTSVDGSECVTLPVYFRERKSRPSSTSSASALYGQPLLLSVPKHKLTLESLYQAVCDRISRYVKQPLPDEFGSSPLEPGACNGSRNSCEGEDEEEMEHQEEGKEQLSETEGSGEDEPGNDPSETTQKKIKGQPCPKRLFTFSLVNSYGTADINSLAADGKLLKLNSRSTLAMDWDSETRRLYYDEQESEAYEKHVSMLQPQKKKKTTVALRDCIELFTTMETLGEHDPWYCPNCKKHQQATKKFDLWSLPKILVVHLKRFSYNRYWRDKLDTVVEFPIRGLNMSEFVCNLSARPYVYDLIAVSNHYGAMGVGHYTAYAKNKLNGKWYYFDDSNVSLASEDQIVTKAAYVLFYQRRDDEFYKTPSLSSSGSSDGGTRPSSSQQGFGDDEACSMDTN
How it was run: as §1

Measured: log2 ratio of Biotin-Ahx-Ub-VS probe labelling

Cl.O=C(CCl)N[C@H]1C[C@@H](n2cccn2)C1
inactive: [1] -0.109 | [2] 0.0625 | [3] 0.192 | [4] 0.31 | [5] -0.0753
